# Structures can show the parent of a compound that is named as a salt.
# Test system: Haemophilus parainfluenzae
# Experiment: growth AUC normalised to DMSO control (fraction of control); higher = less growth inhibition, active = hit call of the paper
# Conditions: 20 µM;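 active = AUC significantly below DMSO controls by Student t-fit with adjusted P under 0.01; inactive = not significantly reduced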
# In short: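 Three biological replicates were carried out, with OD578 read hourly for 24 h. Before inoculation at a starting OD578 of 0.01, pathogens were passaged anaerobically twice; plates were pre-reduced mGAM containing 20 μM compound and 1% DMSO, sealed with breathable membranes, and the Haemophilus parainfluenzae medium carried added hemin and NAD. Area under each growth curve was calculated by the trapezoidal rule up to the exponential-to-stationary transition and normalised to DMSO controls on the same plate.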
row,Structure (SMILES),growth AUC normalised to DMSO control
1,CC(C(=O)O)c1ccc(-c2ccccc2)c(F)c1 (stereo not given) [Flurbiprofen],0.943 (inactive)
2,Nc1ccc(S(=O)(=O)c2ccc(N)cc2)cc1 [Dapsone],1 (inactive)
3,O=C(N/N=C/c1ccc([N+](=O)[O-])o1)c1ccc(O)cc1 [Nifuroxazide],0.532 (active)
4,CC1=C(/C=C/C(C)=C/C=C/C(C)=C/C(=O)O)C(C)(C)CCC1 [Retinoic acid],0.995 (inactive)
5,CC(C)(C)C(=O)OCOC(=O)[C@@H]1N2C(=O)[C@@H](NC(=O)[C@H](N)c3ccccc3)[C@H]2SC1(C)C [Pivampicillin],0.942 (inactive)
6,CCN[C@H]1C[C@H](C)S(=O)(=O)c2sc(S(N)(=O)=O)cc21 [Dorzolamide hydrochloride],1.03 (inactive)
7,COc1c(N2CCNC(C)C2)c(F)cc2c(=O)c(C(=O)O)cn(C3CC3)c12 (stereo not given) [Gatifloxacin],0.0535 (active)
8,CC(C)n1c(/C=C/C(O)CC(O)CC(=O)O)c(-c2ccc(F)cc2)c2ccccc21 (stereo not given) [Fluvastatin sodium salt],1 (inactive)
9,O=C(NC(Cc1cc(=O)[nH]c2ccccc12)C(=O)O)c1ccc(Cl)cc1 (stereo not given) [Rebamipide],1.01 (inactive)
10,CN1CCCN(C(c2ccccc2)c2ccc(Cl)cc2)CC1 (stereo not given) [Homochlorcyclizine dihydrochloride],0.942 (inactive)
11,CC(CCc1ccccc1)NCC(O)c1ccc(O)c(C(N)=O)c1 (stereo not given) [Labetalol hydrochloride],0.954 (inactive)
12,CN(C)CCC=C1c2ccccc2C=Cc2ccccc21 [Cyclobenzaprine hydrochloride],0.893 (inactive)
13,CC(C)(C)NC(=O)[C@@H]1C[C@@H]2CCCC[C@@H]2CN1C[C@@H](O)[C@H](Cc1ccccc1)NC(=O)[C@H](CC(N)=O)NC(=O)c1ccc2ccccc2n1 [Saquinavir mesylate],1.63 (inactive)
14,CC(CNC1CCCCC1)OC(=O)c1ccccc1 (stereo not given) [Hexylcaine hydrochloride],0.995 (inactive)
15,Clc1ccc(C(c2ccccc2Cl)C(Cl)Cl)cc1 (stereo not given) [Mitotane],1.01 (inactive)
16,CCCCOC(=O)c1ccc(N)cc1 [Butamben],1 (inactive)
17,CN(C)CCN(Cc1ccc(Cl)cc1)c1ccccn1 [Chloropyramine hydrochloride],1.03 (inactive)
18,CSc1ccc2c(c1)N(CCC1CCCCN1C)c1ccccc1S2 (stereo not given) [Thioridazine hydrochloride],0.72 (active)
19,CC(=O)O[C@]1(C(C)=O)CC[C@H]2[C@@H]3C=C(C)C4=CC(=O)CC[C@@H]4[C@H]3CC[C@@]21C [Nomegestrol acetate],0.976 (inactive)
20,COc1ccc2[nH]cc(CCNC(C)=O)c2c1 [Melatonin],0.966 (inactive)
21,CCN(CC)CCCC(C)Nc1c2ccc(Cl)cc2nc2ccc(OC)cc12 (stereo not given) [Quinacrine dihydrochloride hydrate],0.879 (inactive)
22,CCN1CCCC1CNC(=O)c1cc(S(N)(=O)=O)ccc1OC (stereo not given) [Sulpiride],1.02 (inactive)
23,CC(C(=O)O)c1ccc(N2Cc3ccccc3C2=O)cc1 (stereo not given) [Indoprofen],1.02 (inactive)
24,C#C[C@]1(O)CC[C@H]2[C@@H]3CCc4cc(O)ccc4[C@H]3CC[C@@]21C [Ethinylestradiol],1.04 (inactive)
25,CO[C@@H]1[C@@H](O[C@@H]2O[C@H](C)[C@@H](O[C@H]3C[C@@](C)(O)[C@@H](OC(=O)CC(C)C)[C@H](C)O3)[C@H](N(C)C)[C@H]2O)[C@@H](CC=O)C[C@@H](C)[C@@H](O)/C=C/C=C/C[C@@H](C)OC(=O)C[C@H]1OC(C)=O [Josamycin],0.0327 (active)
26,N[C@@H](Cc1cc(I)c(Oc2cc(I)c(O)c(I)c2)c(I)c1)C(=O)O [(L) Thyroxine],0.96 (inactive)
27,CC[N+](C)(CC)CCC[n+]1c(-c2ccccc2)c2cc(N)ccc2c2ccc(N)cc21 [Propidium iodide],1.04 (inactive)
28,OCCN1CCN(CC/C=C2/c3ccccc3Sc3ccc(Cl)cc32)CC1 [Zuclopenthixol dihydrochloride],0.916 (inactive)
29,COc1cnc(NS(=O)(=O)c2ccc(N)cc2)nc1 [Sulfameter],0.98 (inactive)
30,O=C(O)Cc1ccc(-c2ccccc2)cc1 [Felbinac],0.948 (inactive)

# — the supplement of paper PMC12350171
